The whole screen tested about 16,000 compounds, of which about 5,100 (32%) were called active. Another 25% or so got no clear call; they are omitted. Calls follow the shape of the dose curve; as a rule, active = well fitted curve in the direction sought with a large enough effect; inconclusive = small, poorly fitted or top-dose-only effect, or effect the other way; inactive = no such curve, though single readings can be large or run the other way. Some of the results follow.
Target: Cytochrome P450 3A4 (Homo sapiens) (UniProt P08684)
Sequence (P08684 whole entry, looked up): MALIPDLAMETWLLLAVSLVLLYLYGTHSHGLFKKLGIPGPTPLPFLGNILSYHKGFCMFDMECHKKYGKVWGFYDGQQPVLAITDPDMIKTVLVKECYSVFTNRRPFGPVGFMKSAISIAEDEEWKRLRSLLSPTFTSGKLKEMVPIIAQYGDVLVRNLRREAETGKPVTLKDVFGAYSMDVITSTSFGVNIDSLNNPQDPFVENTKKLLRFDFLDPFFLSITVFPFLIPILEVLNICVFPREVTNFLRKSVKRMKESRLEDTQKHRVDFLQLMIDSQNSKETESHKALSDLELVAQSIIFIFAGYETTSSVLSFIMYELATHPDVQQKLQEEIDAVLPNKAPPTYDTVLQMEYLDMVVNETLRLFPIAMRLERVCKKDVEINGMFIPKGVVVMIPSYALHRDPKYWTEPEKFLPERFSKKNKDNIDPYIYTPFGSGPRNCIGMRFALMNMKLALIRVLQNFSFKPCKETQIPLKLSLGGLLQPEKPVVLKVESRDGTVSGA
Experiment: Cytochrome panel assay with activity outcomes
Details: recombinant CYP, pro-luciferin dealkylation, luminescence, p450-cyp3a4; series mostly up to 57.1 µM
% is scaled to controls: 0 for no effect and ±100 for the full control effect.

AC50, active:
c1ccc(CNc2ncnc3ccc(-c4cccnc4)cc23)cc1 1.26 µM, FC(F)(F)c1ccccc1-c1ccc2ncnc(NCc3cccs3)c2c1 5.01 µM, O=[N+]([O-])c1c(NCCO)cc(Sc2nc3ccccc3s2)c2nonc12 25.1 µM, Cc1ccc(S(=O)(=O)N/N=C/c2cccn2-c2ccc(Cl)cc2)cc1 10 µM, CC(C)C(NS(=O)(=O)c1cccc2nsnc12)C(=O)N1CCc2ccccc2C1 (stereo unspecified) 7.08 µM, O=C(CCNS(=O)(=O)c1ccc2c(c1)CCC(=O)N2)NCc1ccc2c(c1)OCO2 1.41 µM, COc1cccc(Cn2nnc3c(=O)[nH]c(C4CCCN(C(=O)c5ccccc5Cl)C4)nc32)c1 (stereo unspecified) 2 µM, CCCCN1C(=O)C(NC(=O)c2cccnc2)(C(F)(F)F)C2=C1CC(C)(C)CC2=O (stereo unspecified) 7.94 µM, COC(=O)[C@@]1(Cc2ccc(F)cc2)[C@@H]2[C@@H](CC(=O)[C@H]2CC(=O)C(=O)N2CCCC2)CN1C(=O)c1ccccc1 1.58 µM, NC(=S)Nc1ccc(Oc2ccc(NC(N)=S)cc2)cc1 4.47 µM, Cc1ccccc1OCC(O)Cn1c(NCc2ccccc2)nc2c1c(=O)[nH]c(=O)n2C (stereo unspecified) 11.2 µM, CC(=O)N1CC(=O)N(OCc2ccccc2)C1c1ccc(Cl)cc1Cl (stereo unspecified) 10 µM, CCC(=O)c1ccc(OCc2ccc(C(=O)OC)cc2)c(OC)c1 4.47 µM, COc1cccc(C(=O)Nc2ccc(-c3nnc(-c4ccco4)o3)cc2)c1 4.47 µM, COc1ccc(O[C@H]2C=C[C@@H](c3ccccc3)O[C@H]2COC(=O)CC/C(C)=N\O[C@@H](C)c2cn([C@H]3COC[C@H]3O)nn2)cc1 3.98 µM, COc1ccc2nc(SCC(=O)NN)cc(C)c2c1 2.82 µM, Cc1cnc(CNc2ncncc2-c2ccoc2)cn1 2 µM, CCn1cc(-c2nnnn2-c2ccc(Cl)cc2)c(=O)c2ccccc21 12.6 µM, CN(C)C(=O)c1ccc(-c2nccc(NCc3cccs3)n2)cc1 25.1 µM, CCCSc1nc(NCc2ccco2)c2c3c(sc2n1)COC(C)(C)C3 15.8 µM, COc1ccc(C(=O)N2CCC3(CCCN(Cc4cc(C(F)(F)F)cc(C(F)(F)F)c4)C3)CC2)cc1 10 µM, CCn1c(CC(=O)Nc2ccc(C)cc2)nnc1SCC(=O)NCCc1ccccc1 10 µM, CCC(C(=O)c1ccccc1)N(C(=O)c1ccccc1Cl)N1C(=O)C2C3C=CC(C3)C2C1=O (stereo unspecified) 0.891 µM, O=C(/C=C/c1cccnc1)c1ccc(NC(=O)c2cccc(Br)c2)cc1 2.24 µM, CC(C)OC(=O)c1cc2c(ccn2C)n1CC(=O)N1CCC(Cc2ccccc2)CC1 7.08 µM, Nc1ccccc1Oc1ncc(C(F)(F)F)cc1Cl 14.1 µM, COC(=O)[C@@H]1C[C@H]1[C@@H](NC(=O)Oc1ccc(F)cc1)c1ccccc1 12.6 µM, COc1ccccc1CNc1ncncc1-c1ccccc1OC 0.2 µM, Cc1cc(C=O)c(C)n1-c1ccc(NC2CCCC2)c([N+](=O)[O-])c1 4.47 µM, O=C(c1ccncc1)N1CCC2(CC1)CN(Cc1cc(C(F)(F)F)cc(C(F)(F)F)c1)C2 5.01 µM, COc1ccccc1CNc1nc(-c2c(C)noc2C)nc2ccccc12 10 µM, O=c1cnc2cnc(OCc3ccccc3)nc2n1Cc1ccc(F)cc1 5.01 µM, Cc1c(C(=O)Nc2nccs2)sc2nc(-c3cccs3)cc(C(F)(F)F)c12 14.1 µM, Cn1c(=O)cc(OCCCC(=O)Nc2cccnc2)c2ccccc21 6.31 µM, Cn1c(=O)c2[nH]c(CCCCc3nc4c([nH]3)c(=O)n(C)c(=S)n4C)nc2n(C)c1=S 1.26 µM, CCOc1ccc(N(CCC#N)S(=O)(=O)c2ccc(OC)cc2)cc1 11.2 µM, Cc1ccc(C(=O)COC(=O)c2ccccc2N2C(=O)C3C4CCC(C4)C3C2=O)cc1C (stereo unspecified) 12.6 µM, Cc1cc(N)c2ccccc2[n+]1CCCCCCCCCCCCCC[n+]1c(C)cc(N)c2ccccc21 10 µM, Cc1ccc(/C=N/NC(=O)CSc2nc3nc(C)cc(C)n3n2)cc1 15.8 µM, CCOC(=O)c1ccc(Nc2nc(-c3cccnc3)nc3ccccc23)cc1 11.2 µM, COC(=O)c1c(NC(=O)Cn2cc([N+](=O)[O-])cn2)sc2c1CCC2 14.1 µM, COc1ccc(-n2c(=O)c(-c3cc(F)cc(F)c3)nc3cncnc32)cc1 12.6 µM, COc1ccc(NC(=O)N2CCCC3(CCNCC3)C2)cc1 25.1 µM, COc1ccc(S(=O)(=O)N/N=C(/C)c2cccc(NC(=O)c3ccccc3Cl)c2)cc1 2.24 µM, O=C(CCCC(=O)OCC(=O)c1ccc(Cl)cc1Cl)Nc1cc(C(F)(F)F)ccc1Cl 22.4 µM

AC50, inactive:
O=C(O)c1cc(=O)c2c(Cl)cc(Cl)cc2[nH]1, OC[C@H]1O[C@H](n2cnc3c(NC4CCCC4)nc(Cl)nc32)[C@@H](O)[C@@H]1O, Cn1c(=O)c2[nH]c(-c3ccc(S(=O)(=O)O)cc3)nc2n(C)c1=O, Cc1nnsc1SC(C)C(=O)O (stereo unspecified), CCOc1ccc(NC(=O)N2CCC(C(N)=O)(N3CCCCC3)CC2)cc1, CC(Oc1ccccc1)C(=O)Nc1nc2c(s1)C(=O)CC(C)(C)C2 (stereo unspecified), CCOc1ccc(C(=O)Nc2ccc(Cl)cn2)cc1Cl, COc1ccc(NC(=O)c2cc(C(C)C)on2)cc1OC, O=C(NC1(C(F)(F)F)C(=O)Nc2c1c(=O)[nH]c(=O)n2-c1ccc(F)cc1)c1cccnc1 (stereo unspecified), CSc1nnc(-c2sc(-c3ccccc3)nc2C)n1C, C[C@@H](CCc1ccccc1)NC[C@H](O)c1ccc(O)c(C(N)=O)c1, CCOC(=O)c1cc(NC(=O)c2ccc(OC)cc2)c(=O)oc1-c1ccccc1, COc1ccccc1-c1cc(N(C)Cc2ccco2)ncn1, O=C(COc1cccc(NC(=O)c2cccc([N+](=O)[O-])c2)c1)c1ccc(Br)cc1, CN[C@@H]1[C@H](O[C@@H]2O[C@H](CO)[C@@H](N)[C@H](O)[C@@H]2O)O[C@H]2C[C@@H](N)[C@@H](O[C@H]3[C@@H](O)[C@H](O)[C@H](N)C[C@@H]3N)O[C@H]2[C@H]1O, COc1ccccc1-c1nnc(NC(C)=O)s1, CN1CCN(C(=O)c2ccc3c(=O)n4c(nc3c2)CCCCC4)CC1, Cn1c(C(=O)N2COCC2(C)C)cc2c(=O)n3ccccc3nc21, CN(C)c1ncc2nc(-c3ccc(Cl)cc3)c(=O)n(C[C@H]3CCCO3)c2n1, COC(=O)CNC(=O)/C=C/c1ccc(OC)cc1, O=C(Nc1ccccc1)N(Cc1ccccc1)CC(O)C(F)(F)F (stereo unspecified), O=c1c2cnn(-c3ccccc3)c2nnn1/N=C/c1cccnc1, CC(=O)Nc1ccc(C2=NN(CC#N)C(=O)SC2)cc1, COc1ccc(C(=O)N2CCC3(CC2)CN(C(=O)Nc2ccccc2)C3)cc1, O=C(NNC(=O)c1cc2cc3ccccc3nc2s1)c1cccc(Cl)c1, Cc1ccc(-c2ccc(CCC(=O)O)o2)cc1, COC(=O)N1CC(=O)N(OC)C1c1ccc(Cl)cc1Cl (stereo unspecified), COc1cc(=O)n(C)c2c(OC[C@@H](O)C(C)(C)O)cccc12, CNc1cnn(-c2ccccc2)c(=O)c1Cl, Cc1cccc(C)c1NC(=O)C[N+](C)(C)C, CCN(CC)S(=O)(=O)c1cccc2c(N(C)C)cccc12, Cc1nc2cnc(Oc3cccc(Cl)c3)nc2n(C2CC2)c1=O, O=C(N/N=C/c1cc([N+](=O)[O-])ccc1N1CCNCC1)c1ccc([N+](=O)[O-])cc1, CN1CCCN(C2C3CC4CC(C3)CC2C4)CC1 (stereo unspecified), COC(=O)C(NS(=O)(=O)c1ccc(NC(C)=O)cc1)C(C)C (stereo unspecified), C[C@@H]1O[C@@H](n2cc(F)c(=O)[nH]c2=O)[C@H](O)[C@@H]1O, O=c1nc(-c2ccccc2)cn[nH]1

activity, negative = inhibition, inactive:
CC(=O)OC[C@@H]1O[C@@H](O/N=C2/C[C@@H](O)[C@@H](O)[C@@H]3[C@@H]4C(=O)N([C@@H](C)c5ccccc5)C(=O)[C@H]4CC[C@@H]23)[C@H](OC(C)=O)[C@H](OC(C)=O)[C@@H]1OC(C)=O -21% [at 11.4 µM], O=C1C=C(Nc2nc(C(=O)O)cc(=O)[nH]2)c2ccccc2C1=O -12.4% [at 11.4 µM], Cc1ccc2c(c1)N(CC(=O)NCc1cccs1)C(=O)C(C)O2 (stereo unspecified) -21.8% [at 2.29 µM], Cc1cc(C)c(C#N)c(Oc2ccccc2)n1 -18.2% [at 11.4 µM], O=c1[nH]cc(CS(=O)(=O)Cc2c[nH]c(=O)[nH]c2=O)c(=O)[nH]1 -10.9% [at 11.4 µM], C[C@@]12CC[C@@H]3c4ccc(O)cc4CC[C@H]3[C@H]1C[C@@H](O)[C@H]2O -7.48% [at 25.6 µM], C=CCN=C(NC#N)SCc1ccccc1 -3.62% [at 2.29 µM], CCOc1ccc(C(C)=O)cc1N1C(=O)C2C3C=CC(O3)C2C1=O (stereo unspecified) -20.8% [at 11.4 µM], NC(=O)CNC(=O)[C@@H]1CC2(CC(c3ccc(Cl)cc3)=NO2)CN1C(=O)c1ccccc1 (stereo partly specified) 16.2% [at 2.29 µM], CC(C)CO/N=C1/C[C@@H](O)[C@@H](O)[C@@H]2[C@H]3C(=O)N(c4ccc(F)cc4F)C(=O)[C@@H]3CC[C@@H]12 0.624% [at 11.4 µM], O=C1NCCc2c1[nH]c1ccccc21 17.8% [at 2.29 µM], CS(=O)(=O)c1ccc([C@H](O)[C@H](CO)NC(=O)C(Cl)Cl)cc1 -5.21% [at 25.6 µM], COC(=O)[C@H](CCSC)NC(=O)C/C=C\[C@@H](C)[C@@H](CO)OC -14.3% [at 11.4 µM], O=C(CSc1nc2ccccc2s1)c1sc2sc3ccccc3[n+]2c1O -12.2% [at 11.4 µM]
